From PubChem BioAssay (EPA / NIEHS)
Several values for one entry are separate records, joined by “and”; a condition that tells them apart may be missing. Equal values may be shown once. Records with an inconclusive call do not appear. Where a structure was tested more than once in an assay, its records may differ in their call. Activity calls are given as the source filed them. Rule for the calls, unless noted: active = hit-call score of the fitted dose curve at least 0.9, where 1 is the maximum; inactive = score below 0.9.

Tests used:
[1] = read-out: E-selectin (Homo sapiens) (UniProt P16581); assay: BSK_3C_Eselectin: BioMAP Diversity Plus: 3C Assay for Eselectin Biomarker Activity (AID 2283015); conditions: primary human endothelial cells (HUVEC); actives raise or lower the signal;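 for outcome: cell surface E-selectin protein quantified by ELISA 24 h after dosing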
Method in brief: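 Primary human umbilical vein endothelial cells (3C system) were dosed with chemical and cell-surface E-selectin measured by ELISA 24 h later. Bidirectional curve fitting used DMSO as negative control and baseline.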

[2] = read-out: Interleukin-1 alpha (IL1a), IL1A (gene 3552); assay: BSK_BE3C_IL1a: BioMAP Diversity Plus: BE3C Assay for Interleukin-1 alpha (IL1a) Biomarker Activity (AID 2283016); conditions: primary human bronchial epithelial cells; actives raise or lower the signal
Method in brief: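 Human primary bronchial epithelial cells (BE3C system) were dosed with compound and IL-1a measured by ELISA 24 h later. Activity was fitted bidirectionally against DMSO baseline; cytotoxicity was tracked in parallel cultures by SRB total-protein staining.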

[3] = read-out: Monocyte Chemoattractant Protein-1 (MCP1), CCL2 (gene 6347); assay: BSK_3C_MCP1: BioMAP Diversity Plus: 3C Assay for Monocyte Chemoattractant Protein-1 (MCP1) Biomarker Activity (AID 2283017); conditions: primary human endothelial cells (HUVEC); actives raise or lower the signal
Method in brief: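 Primary human umbilical vein endothelial cells (3C system) were exposed to test chemical for 24 h, after which MCP-1 was quantified by ELISA. Activity was fitted bidirectionally against DMSO as negative control and baseline.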

[4] = read-out: Monocyte Chemoattractant Protein-1 (MCP1), CCL2 (gene 6347); assay: BSK_4H_MCP1: BioMAP Diversity Plus: 4H Assay for Monocyte Chemoattractant Protein-1 (MCP1) Biomarker Activity (AID 2283018); conditions: primary human endothelial cells (HUVEC); actives raise or lower the signal
Method in brief: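 Human umbilical vein endothelial cells (4H system) dosed with chemical; MCP-1 measured by ELISA 24 h after dosing. Bidirectional curve fitting against DMSO negative control as baseline; parallel SRB total-protein staining tracks overt cytotoxicity.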

[5] = read-out: Human Leukocyte Antigen - DR isotype (HLADR), HLA-DRA (gene 3122); assay: BSK_3C_HLADR: BioMAP Diversity Plus: 3C Assay for Human Leukocyte Antigen - DR isotype (HLADR) Biomarker Activity (AID 2283019); conditions: primary human endothelial cells (HUVEC); actives raise or lower the signal;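 for outcome: ELISA of cell-surface HLA-DR on HUVEC 24 h after dosing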
Method in brief: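 Primary human umbilical vein endothelial cells (3C system) were dosed with compound and cell-surface HLA-DR was quantified by ELISA at 24 h. Activity was fitted bidirectionally against DMSO as negative control and baseline.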

[6] = read-out: Interleukin-8 (IL8), CXCL8 (gene 3576); assay: BSK_3C_IL8: BioMAP Diversity Plus: 3C Assay for Interleukin-8 (IL8) Biomarker Activity (AID 2283020); conditions: primary human endothelial cells (HUVEC); actives raise or lower the signal
Method in brief: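 Primary human umbilical vein endothelial cells (3C system) were exposed to test chemical for 24 h, then IL-8 was quantified by ELISA. Responses were fitted bidirectionally against DMSO vehicle as baseline.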

[7] = read-out: Monokine induced gamma interferon (MIG), CXCL9 (gene 4283); assay: BSK_3C_MIG: BioMAP Diversity Plus: 3C Assay for Monokine induced gamma interferon (MIG) Biomarker Activity (AID 2283021); conditions: primary human endothelial cells (HUVEC); actives raise or lower the signal;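 for AC50: MIG protein level measured by immunoassay in the treated endothelial cultures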
Method in brief: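 Primary human umbilical vein endothelial cells in the 3C system were exposed to chemical for 24 h, after which MIG was quantified by ELISA. Activity was fitted bidirectionally against DMSO as negative control and baseline.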

[8] = BSK_3C_SRB: Viability Assessment in the BioMAP Diversity Plus: 3C Assay (AID 2283023); conditions: primary human endothelial cells (HUVEC);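 note: fitted both ways against DMSO so a hit may be signal rise or drop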
Method in brief: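 Primary human umbilical vein endothelial cells in the 3C system were read 24 h after compound dosing. Total protein was stained with 0.1% sulforhodamine B after 10% TCA fixation and read at 560 nm, with bidirectional fitting against DMSO as baseline.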

[9] = read-out: Matrix Metallopeptidase 1 (MMP1), MMP1 (gene 4312); assay: BSK_BE3C_MMP1: BioMAP Diversity Plus: BE3C Assay for Matrix Metallopeptidase 1 (MMP1) Biomarker Activity (AID 2283024); conditions: primary human bronchial epithelial cells; actives raise or lower the signal
Method in brief: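 Primary human bronchial epithelial cells were dosed with test chemicals, and MMP1 levels were measured by ELISA 24 h later. Data were fitted bidirectionally against DMSO as the negative control and activity baseline.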

[10] = molecular target: human Vitamin D Receptor (VDR), VDR (gene 7421) (UniProt P11473); assay: ATG_VDR_TRANS: Attagene TRANS-FACTORIAL HepG2 Assay for human Vitamin D Receptor (VDR) (AID 2283022; active = hit-call score of the fitted dose curve at least 0.9, where 1 is the maximum)
Method in brief: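 HepG2 cells were transiently transfected with multiple GAL4-UAS reporter units, so signal reflects exogenous chimeric receptor-Gal4 activity. After 24 h compound exposure, reporter mRNA was measured by RT-PCR, fluorescent labelling and capillary electrophoresis, fitted for gain of signal versus DMSO.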

Sequence of E-selectin (Homo sapiens) (P16581 whole entry, looked up): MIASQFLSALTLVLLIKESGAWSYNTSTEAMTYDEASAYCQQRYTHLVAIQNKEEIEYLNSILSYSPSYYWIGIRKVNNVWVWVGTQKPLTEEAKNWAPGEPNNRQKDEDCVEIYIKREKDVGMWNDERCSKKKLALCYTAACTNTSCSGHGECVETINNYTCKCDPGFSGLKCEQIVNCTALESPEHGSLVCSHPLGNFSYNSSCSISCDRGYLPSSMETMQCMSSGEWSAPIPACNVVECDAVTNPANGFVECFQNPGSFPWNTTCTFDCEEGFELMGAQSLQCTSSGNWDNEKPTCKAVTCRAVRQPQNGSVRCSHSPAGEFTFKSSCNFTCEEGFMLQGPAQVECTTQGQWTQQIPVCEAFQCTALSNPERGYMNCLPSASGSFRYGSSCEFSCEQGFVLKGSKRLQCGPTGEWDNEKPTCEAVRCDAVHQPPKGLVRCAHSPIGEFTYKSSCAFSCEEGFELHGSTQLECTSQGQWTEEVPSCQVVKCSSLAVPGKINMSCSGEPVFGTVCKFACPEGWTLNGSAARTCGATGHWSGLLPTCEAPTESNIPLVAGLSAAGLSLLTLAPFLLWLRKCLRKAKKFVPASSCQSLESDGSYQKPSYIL
Sequence of human Vitamin D Receptor (VDR), VDR (gene 7421) (P11473 whole entry, looked up, the tested form may be a part): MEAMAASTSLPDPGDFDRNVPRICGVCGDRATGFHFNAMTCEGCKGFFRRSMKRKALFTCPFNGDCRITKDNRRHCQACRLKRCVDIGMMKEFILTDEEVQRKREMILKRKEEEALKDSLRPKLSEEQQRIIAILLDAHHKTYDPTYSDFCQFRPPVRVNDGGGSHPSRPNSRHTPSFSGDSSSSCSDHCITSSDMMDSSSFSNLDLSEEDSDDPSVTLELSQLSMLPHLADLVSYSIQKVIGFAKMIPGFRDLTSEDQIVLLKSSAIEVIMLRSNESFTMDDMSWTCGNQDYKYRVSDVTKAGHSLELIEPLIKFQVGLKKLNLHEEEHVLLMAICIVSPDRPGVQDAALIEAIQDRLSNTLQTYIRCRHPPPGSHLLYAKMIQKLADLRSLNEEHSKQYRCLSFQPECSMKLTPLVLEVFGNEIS

SMILES: Clc1cccc(Cl)c1
- outcome [1]: inactive
- outcome [2]: inactive
- outcome [3]: inactive
- outcome [4]: inactive
- outcome [5]: inactive
- outcome [6]: inactive
- outcome [7]: inactive
- outcome [8]: inactive
- outcome [9]: inactive

SMILES: Cc1cc(Cl)ccc1N
- outcome [1]: inactive
- outcome [2]: inactive
- outcome [3]: inactive
- outcome [4]: inactive
- outcome [5]: inactive
- outcome [6]: inactive
- outcome [7]: inactive
- outcome [8]: inactive
- outcome [9]: inactive

SMILES: Clc1cccc(Cl)c1Cl
- outcome [1]: inactive
- outcome [2]: inactive
- outcome [3]: inactive
- outcome [4]: inactive
- outcome [5]: inactive
- outcome [6]: inactive
- outcome [7]: inactive
- outcome [10]: inactive
- outcome [8]: inactive
- outcome [9]: inactive

SMILES: O=S(=O)(C(Cl)(Cl)Cl)C(Cl)(Cl)Cl
- AC50 [1]: 1.86 µM (active)
- AC50 [2]: 3.32 µM (active)
- AC50 [3]: 1.9 µM (active)
- AC50 [4]: 1.16 µM (active)
- AC50 [5]: 0.852 µM (active)
- AC50 [6]: 5.32 µM (active)
- AC50 [7]: 3.82 µM (active)
- outcome [10]: inactive
- AC50 [8]: 1.12 µM (active)
- AC50 [9]: 7.31 µM (active)

SMILES: Oc1c(Cl)cc(Cl)cc1Cl
- outcome [1]: inactive
- outcome [2]: inactive
- outcome [3]: inactive
- outcome [4]: inactive
- outcome [5]: inactive
- outcome [6]: inactive
- outcome [7]: inactive
- outcome [8]: inactive
- outcome [9]: inactive

SMILES: N#CCCC(Br)(C#N)CBr (stereo not drawn)
- AC50 [1]: 10.6 µM (active)
- AC50 [2]: 20 µM (active)
- AC50 [3]: 7.55 µM (active)
- AC50 [4]: 5.77 µM (active)
- AC50 [5]: 3.16 µM (active)
- AC50 [6]: 8.39 µM (active)
- AC50 [7]: 12.7 µM (active)
- outcome [10]: inactive
- AC50 [8]: 5.06 µM (active)
- AC50 [9]: 20 µM (active)

SMILES: N#Cc1cccnc1
- outcome [1]: inactive
- outcome [2]: inactive
- outcome [3]: inactive
- outcome [4]: inactive
- outcome [5]: inactive
- outcome [6]: inactive
- outcome [7]: inactive
- outcome [10]: inactive
- outcome [8]: inactive
- outcome [9]: inactive

SMILES: COc1ccccc1N
- outcome [1]: inactive
- outcome [2]: inactive
- outcome [3]: inactive
- outcome [4]: inactive
- outcome [5]: inactive
- outcome [6]: inactive
- outcome [7]: inactive
- outcome [8]: inactive
- outcome [9]: inactive

SMILES: NC(=O)CCl
- outcome [1]: inactive
- outcome [2]: inactive
- outcome [4]: inactive
- outcome [5]: inactive
- outcome [6]: inactive
- outcome [7]: inactive
- outcome [10]: inactive
- outcome [8]: inactive
- outcome [9]: inactive

SMILES: CCCCOC(=O)COC(=O)c1ccccc1C(=O)OCCCC
- outcome [1]: inactive
- outcome [2]: inactive
- outcome [3]: inactive
- outcome [4]: inactive
- outcome [5]: inactive
- outcome [6]: inactive
- outcome [7]: inactive
- outcome [8]: inactive
- outcome [9]: inactive

SMILES: C=CC(Cl)CCl (stereo not drawn)
- outcome [1]: inactive
- AC50 [2]: 0.14 µM (active)
- outcome [3]: inactive
- outcome [4]: inactive
- outcome [5]: inactive
- outcome [6]: inactive
- outcome [7]: inactive
- outcome [8]: inactive
- outcome [9]: inactive

SMILES: CCCCCCCCCCCCN(C)C
- outcome [1]: inactive
- outcome [2]: inactive
- outcome [3]: inactive
- outcome [4]: inactive
- outcome [5]: inactive
- outcome [6]: inactive
- outcome [7]: inactive
- outcome [10]: inactive
- AC50 [8]: 20 µM (active)
- outcome [9]: inactive

SMILES: Cc1cc(C(C)(C)c2ccc(O)c(C)c2)ccc1O
- AC50 [1]: 15.8 µM (active)
- AC50 [2]: 15.7 µM (active)
- AC50 [3]: 19.3 µM (active)
- AC50 [4]: 12.5 µM (active)
- AC50 [5]: 14.7 µM (active)
- AC50 [6]: 18.2 µM (active)
- outcome [7]: inactive
- outcome [10]: inactive
- AC50 [8]: 17 µM (active)
- outcome [9]: inactive

SMILES: c1ccc(-c2cccc(-c3ccccc3)c2)cc1
- AC50 [1]: 11.4 µM (active)
- AC50 [2]: 11.6 µM (active)
- AC50 [3]: 12.4 µM (active)
- AC50 [4]: 5.91 µM (active)
- AC50 [5]: 9.9 µM (active)
- AC50 [6]: 7.45 µM (active)
- outcome [7]: inactive
- AC50 [8]: 10.7 µM (active)
- AC50 [9]: 0.136 µM (active)

SMILES: Cc1c([N+](=O)[O-])c(C)c([N+](=O)[O-])c(C(C)(C)C)c1[N+](=O)[O-]
- AC50 [1]: 20 µM (active)
- outcome [2]: inactive
- outcome [3]: inactive
- AC50 [4]: 20 µM (active)
- AC50 [5]: 26.9 µM (active)
- outcome [6]: inactive
- outcome [7]: inactive
- AC50 [8]: 20 µM (active)
- AC50 [9]: 7.08 µM (active)

SMILES: CC1(C)[C@H](C(=O)O[C@H](C#N)c2cccc(Oc3ccccc3)c2)[C@@H]1/C=C(\Cl)C(F)(F)F
- outcome [1]: inactive
- outcome [2]: inactive
- outcome [3]: inactive
- AC50 [4]: 1.11 µM (active) and 4.07 µM (active)
- outcome [5]: inactive
- outcome [6]: inactive
- outcome [7]: inactive
- outcome [10]: inactive
- outcome [8]: inactive
- AC50 [9]: 0.0142 µM (active)
- outcome [9]: inactive

SMILES: CC(C=O)Cc1ccc2c(c1)OCO2 (stereo not drawn)
- outcome [1]: inactive
- outcome [2]: inactive
- outcome [4]: inactive
- outcome [5]: inactive
- outcome [6]: inactive
- outcome [7]: inactive
- outcome [10]: inactive
- outcome [8]: inactive
- outcome [9]: inactive

SMILES: C#CCOC(=O)/C=C(C)/C=C/CC(C)CCCC(C)C (stereo not drawn)
- AC50 [1]: 6.38 µM (active)
- outcome [2]: inactive
- AC50 [3]: 36.8 µM (active)
- AC50 [4]: 13.4 µM (active)
- AC50 [5]: 28.1 µM (active)
- AC50 [6]: 0.0524 µM (active)
- outcome [7]: inactive
- outcome [10]: inactive
- AC50 [8]: 32.1 µM (active)
- outcome [9]: inactive

SMILES: O=C(Cc1ccccc1)OCCc1ccccc1
- outcome [1]: inactive
- outcome [2]: inactive
- outcome [4]: inactive
- outcome [5]: inactive
- outcome [6]: inactive
- outcome [7]: inactive
- outcome [10]: inactive
- outcome [8]: inactive
- outcome [9]: inactive

SMILES: CCC(C)(C#N)N=NC(C)(C#N)CC (stereo not drawn)
- outcome [1]: inactive
- outcome [2]: inactive
- outcome [3]: inactive
- outcome [4]: inactive
- outcome [5]: inactive
- outcome [6]: inactive
- outcome [7]: inactive
- outcome [8]: inactive
- outcome [9]: inactive

SMILES: Oc1ccc(Cc2ccc(O)cc2)cc1
- outcome [1]: inactive
- outcome [2]: inactive
- outcome [3]: inactive
- outcome [4]: inactive
- outcome [5]: inactive
- outcome [6]: inactive
- outcome [7]: inactive
- outcome [8]: inactive
- outcome [9]: inactive

SMILES: O=[N+]([O-])c1ccc(Nc2ccccc2)cc1
- outcome [1]: inactive
- outcome [2]: inactive
- outcome [3]: inactive
- AC50 [4]: 20 µM (active)
- outcome [5]: inactive
- outcome [6]: inactive
- outcome [7]: inactive
- outcome [10]: inactive
- outcome [8]: inactive
- outcome [9]: inactive
